# CYP2C9 activ: CYP2C9 (human) activation; recombinant CYP2C9, luciferin-H conversion, luminescence; stronger effect = higher value; factor 1 = untreated enzyme, 0 = blocked; P11712; actives 1.4% (n = 96,000); activation factor at 5 µM; AID 1024;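 active = activation factor of 2 or more for CYP2C9 at a 5 µM dose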;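 note: 0 = sulfaphenazole-blocked wells and 1 = vehicle-only wells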
# Target sequence (P11712 whole entry, looked up): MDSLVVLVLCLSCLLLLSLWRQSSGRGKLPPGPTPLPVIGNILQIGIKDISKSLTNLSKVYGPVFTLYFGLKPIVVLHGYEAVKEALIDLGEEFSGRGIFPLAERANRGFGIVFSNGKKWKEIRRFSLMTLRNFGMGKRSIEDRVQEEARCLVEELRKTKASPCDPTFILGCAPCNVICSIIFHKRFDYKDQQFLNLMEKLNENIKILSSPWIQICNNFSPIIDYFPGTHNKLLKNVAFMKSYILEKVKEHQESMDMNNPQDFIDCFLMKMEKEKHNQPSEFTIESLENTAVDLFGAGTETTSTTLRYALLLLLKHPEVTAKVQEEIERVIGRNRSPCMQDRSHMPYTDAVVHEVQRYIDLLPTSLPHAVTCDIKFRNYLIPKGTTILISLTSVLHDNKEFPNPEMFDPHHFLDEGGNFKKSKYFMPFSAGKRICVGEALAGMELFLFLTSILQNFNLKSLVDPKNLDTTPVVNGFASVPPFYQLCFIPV
# CYP2C19 inhib: blocks human cytochrome P450 2C19 | P33261 | AID 778 | inhibition, % at 5 µM | actives 21% (n = 96,000) | CYP2C19 Supersomes, luciferin-H EGE luminescence, 30 min;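 active = CYP2C19 inhibition above a set limit at 5 µM in the primary screen, cut at about 50% in these data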;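 note: plate controls were negative control wells for no effect and 2.5 mM tranylcypromine positive control for full effect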
# PTK2B oligo ant: blocks oligomerization of human Pyk2 in cells; Q14289; Q293 cells, Pyk2 FERM NanoBiT luminescence; stronger effect = lower value; z-score (the deposit names both 25 µM and 10 µM); actives 0.83% (n = 99,000); AID 1347419;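 active = Z-score of -3 or lower, scaled per plate to the spread of control and sample wells; inactive = z-score above -3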;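 note: negative z-score means lost luminescence so less FERM oligomerization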
# Cav3 T inh: inhibitors of human Cav3.2 T-type calcium channel. Cav3.2-expressing cells, Fluo-4 calcium fluorescence FDSS; stronger effect = lower value. O95180. B-score at 10 µM. AID 449739. actives 4% (n = 100,000);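 active = single-dose well whose peak fluorescence ratio is a statistical outlier from its plate by either plate-standardised score or position-corrected B-score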
# CYP2C9 inhib: human CYP2C9 inhibition; P11712; CYP2C9 Supersomes, luciferin-H conversion, luminescence; actives 20% (n = 96,000); inhibition, % at 5 µM;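 active = blocking of liver enzyme CYP2C9 beyond about 50% at 5 µM, limit read from the data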
# CYP2C19 activ: increases human CYP2C19 enzyme activity; recombinant CYP2C19, luciferin-H EGE luminescence; stronger effect = higher value; 0 = fully inhibited enzyme, 1 = untreated enzyme; activation factor at 5 µM; 96,000 tested, under 10 active; AID 1025;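 active = activation factor of at least 2 at 5 µM in the primary screen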;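 note: 0 = wells with 2.5 mM tranylcypromine and 1 = vehicle-only wells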
# * = called active by the depositor; / = not tested or not shown. Rows were chosen to be rich in hits. Some 27% of all compounds tested hit in one or more screens of this group.
SMILES,CYP2C9 activ,CYP2C19 inhib,PTK2B oligo ant,Cav3 T inh,CYP2C9 inhib,CYP2C19 activ
COc1ccc(NC(=O)C(C)N(c2ccc(C)cc2)S(C)(=O)=O)cc1 (stereo unspecified),0.3,90*,0.31,0.61,74*,0.1
CCOC(=O)c1ccc2nc(NC(NC(C)=O)(C(=O)OC)C(F)(F)F)sc2c1 (stereo unspecified),0.8,40,-0.32,0.16,22,0.6
CCO[C@@H]1OC(C(=O)N2CCN(C)CC2)=C[C@H](c2coc3ccccc3c2=O)[C@H]1CCCO,/,/,/,0.29,/,/
Cc1cc(C)c(S(=O)(=O)N(CC(=O)N2CCCC2)C2CCCCC2)c(C)c1,0.4,28,1.6,-1.8,58*,0.7
Cc1ccc2cc(CCNC(=O)c3ccc(C)c([N+](=O)[O-])c3)c(=O)[nH]c2c1,/,/,-0.52,/,/,/
O=C(Cn1cc(CCO)nn1)N1CCNCC1,/,/,/,0.63,/,/
Cc1cc2cc(CNC(=O)c3ccc(Br)o3)ccc2n1C,/,/,/,-4.6,/,/
COc1ccc(-c2cc(-c3c(O)c(OC)c4occc4c3OC)[nH]n2)cc1,0.1,70*,-1.3,-2.4,90*,0.3
Cc1cccn2c(=O)c(/C=N/O)c(N3CCCCC3)nc12,1,-16,-1.3,-1.7,-4,1.2
COc1ccc(C(=O)Nc2cccc3cccnc23)cc1OC,1.3,22,-0.47,-1.3,-26,0.8
O=C(Cn1c(-c2cncs2)nc2ccccc21)NCc1ccccc1,0.8,80*,0.24,0.56,22,0.2
CC(C)CCNC(=O)c1onc(CSc2ccccc2)c1C(=O)NCCC(C)C,/,/,/,-2.5,/,/
CCCc1nn(-c2cc(Cl)ccc2OC)c2c1C(=O)CCC2,0.6,59*,/,-0.034,42,0.4
CCCCC(=O)Nc1sc(C(=O)N(CC)CC)c(C)c1C(=O)OC,/,/,-0.19,1.5,/,/
Cc1[nH]c2ccccc2c1SCC(=O)N1CCOCC1,1.7,93*,/,0.062,-69,0.1
O=C(CCCc1c[nH]c2ccccc12)N1CCN(S(=O)(=O)c2cccs2)CC1,1,9,0.59,0.84,-1,0.9
COc1ccc2nc(N3CCC(O)CC3)c(C#N)cc2c1,0.8,63*,0.45,0.091,16,0.4
CC(C)N(CCc1ccncc1)C(=O)Nc1ccc(Cl)c(Cl)c1,0,100*,/,0.26,99*,0
CCCCCCCCOC(=O)C1=C(C)Nc2nnnn2C1c1cccs1 (stereo unspecified),0.1,76*,-0.81,0.16,94*,0.2
CCCOC(=O)CSC1=C(C#N)C(c2ccccc2Cl)CC(=O)N1 (stereo unspecified),0,95*,/,/,96*,0.1
Cc1ccccc1NC(=O)C(C#N)Cc1cccnc1 (stereo unspecified),0.9,23,-0.05,-0.57,11,0.8
CCn1c2ccccc2c2cc(NC(=O)CCCN3C(=O)CCC3=O)ccc21,1.9,49,-0.19,0.53,-89,0.5
COc1ccc2c(c1)CCc1c(C(=O)NCCc3ccc(OC)c(OC)c3)noc1-2,0.5,33,-0.37,1.3,54*,0.7
O=C(OCc1cc2ccccc2[nH]c1=O)c1ccncc1,/,/,-0.56,-0.92,/,/
CC(=O)Nc1cccc(-c2csc(NCc3ccco3)n2)c1,0.6,48,-0.03,-0.36,39,0.5
SMILES,CYP2C9 activ,CYP2C19 inhib,PTK2B oligo ant,Cav3 T inh,CYP2C9 inhib,CYP2C19 activ
O=C(Nc1ccc2c(c1)N(Cc1ccccc1)C(=O)c1ccccc1S2)NC1CC1,0.2,87*,-3.1*,-0.77,76*,0.1
COc1ccc(Cn2nnnc2C(c2cccs2)N2CCOCC2)cc1 (stereo unspecified),0.4,86*,0.58,1.2,56*,0.1
Cc1ccnc(SCC(=O)Nc2sc3c(c2C#N)CCCC3)n1,0.8,5,-1.2,1.2,23,0.9
O=S(=O)(Nc1nc2ccccc2nc1Nc1ccc2c(c1)OCCO2)c1cccs1,0.1,14,-1.8,-3.8*,93*,0.9
CCCc1cc(O)c2c(C)cc(=O)oc2c1,/,/,-1.9,-0.85,/,/
CCOC(=O)c1oc2cccc(OCC(O)CNC(C)C)c2c1C (stereo unspecified),0.6,70*,0.02,/,37,0.3
CC1CCCN(Cc2cnc(Cl)s2)C1 (stereo unspecified),1,53*,-0.14,/,2,0.5
O=C1C2CCCN2C(c2cccc(Br)c2)N1c1ccc(F)cc1 (stereo unspecified),0.9,16,/,0.16,12,0.8
CCO[C@@H]1OC(C(=O)N2CCN(Cc3ccc4c(c3)OCO4)CC2)=C[C@H](C2CC2)[C@H]1CCCO,/,/,/,0.39,/,/
O=C(c1ccc(F)cc1)C1CCN(C(=O)Nc2ccc(F)cc2)CC1,0.6,26,0.24,1.2,39,0.7
CC(=O)C(=[N+]=[N-])C(=O)NCc1ccccc1,1.1,23,0.25,-0.22,-5,0.8
COc1ccc(CN2CCCCC2C(=O)Nc2ccc(OC)c(OCC(C)C)c2)cc1OC (stereo unspecified),/,/,1.4,-1.5,/,/
O=C(Nc1cccnc1Cl)c1cc(-c2ccco2)on1,0.6,14,0.17,-0.097,37,0.9
C/C(N)=C(/C#N)C(=O)CSc1nnc(Nc2c(C)cccc2C)s1,0.3,72*,-0.47,-0.15,69*,0.3
COc1cc(/C=C2\OC(=O)c3c(OC)cccc32)ccc1O,0.1,97*,-1,/,95*,0
Cc1cc2nnc(SC3CCOC3=O)n2c2ccccc12 (stereo unspecified),2.1*,-1,0.25,1.4,-108,1
COc1ccc(S(=O)(=O)Cc2ccc(C(=O)N3CCN(c4cc(Cl)ccc4C)CC3)o2)cc1,0.2,61*,/,-2,85*,0.4
C1COC(NC(C2CC2)C2CC2)=N1,/,/,/,0.13,/,/
N#CC(C#N)=C/C(C#N)=C(/N)N1CCN(c2ccc(Cl)cc2)CC1,0.9,26,-0.29,0.38,10,0.7
COc1ccccc1N1CCN(c2nc3ccccn3c(=O)c2C=O)CC1,1.3,71*,0.7,0.53,-30,0.3
Cc1ccc(NC(=O)Cn2c(=O)n(CCCCC(=O)NCc3ccco3)c(=O)c3ccccc32)cc1,0.2,46,-2.7,/,82*,0.5
CCOC(=O)CCC(=O)N1CCOCCOCCN(C(=O)CCC(=O)OCC)CCOCCOCC1,1,-2,-0.04,0.82,2,1
COc1ccccc1N1CCN(C(CNS(=O)(=O)c2ccccc2)c2cccnc2)CC1 (stereo unspecified),0.4,86*,0.41,-0.66,62*,0.1
O=C(N/N=C/c1ccccc1Br)c1ccc(CSc2cccc3cccnc23)cc1,0.5,45,0.23,-5.2*,50*,0.6
Cc1ccc(-c2csc(N(CCCN3CCOCC3)C(=O)c3ccco3)n2)cc1,0.1,87*,-1.3,-1.1,92*,0.1
Cc1ccc(N2C(=O)C(Cc3ccc(O)cc3)NC2=S)cc1C (stereo unspecified),/,/,-0.11,/,/,/
CCOc1cc(/C=N/n2cnnc2)ccc1OCC(=O)Nc1ccccc1OC,0.3,54*,-0.35,0.048,70*,0.5

# High-throughput results from PubChem.
